Test results: PubChem BioAssay AID2129 (The Scripps Research Institute Molecular Screening Center, 2009)
The whole screen tested about 320,000 compounds, of which about 2,200 (0.69%) were called active.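 The calls were made as follows: active = inhibition above the mean of all tested compounds plus 3 SD, cutoff set per campaign (cut at about 30% in these data); inactive = the rest.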 The list comes from a sample in which actives are over-represented; it also holds similar structures and randomly drawn compounds.

What follows are compounds tested against Bcl-2-like protein 1 (Homo sapiens) (UniProt Q07817) (assay: inhibitors of human Bcl-xL, primary screen, biochemical, fluorescence polarization, HTS (AID 2129;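 also: 0% = DMSO wells and 100% = unlabeled Bim-BH3 peptide competitor; inhibitors lower millipolarization by displacing the labeled peptide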)). Settings: GST-Bcl-xL / FITC-Bim BH3 peptide fluorescence polarization; at 10.9 µM; active compounds read high.
Chain of Bcl-2-like protein 1 (Homo sapiens) (Q07817 whole entry, looked up): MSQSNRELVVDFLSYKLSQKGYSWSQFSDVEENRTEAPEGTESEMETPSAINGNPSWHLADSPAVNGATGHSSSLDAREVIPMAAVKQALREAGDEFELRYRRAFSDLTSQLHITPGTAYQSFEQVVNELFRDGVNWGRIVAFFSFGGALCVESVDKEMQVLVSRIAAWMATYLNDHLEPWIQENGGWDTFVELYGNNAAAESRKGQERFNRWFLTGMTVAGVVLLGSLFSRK

Row | Compound | inhibition
1 | Cc1ccc(-c2noc(C3CCCN(C(=O)c4cccc(Cl)c4)C3)n2)o1 (centres undefined) | -3.97% (inactive)
2 | Cc1noc(C)c1C(=O)NCC1COc2ccccc2O1 (centres undefined) | -7.18% (inactive)
3 | CCOc1cc(CNCCN(C)C)c(Cl)cc1OCC(=O)NCCc1ccccc1 | -0.08% (inactive)
4 | Cc1cc(NC(=O)C(C)SCC(=O)Nc2ccccc2N2CCCCC2)no1 (centres undefined) | -2.56% (inactive)
5 | CCOC(=O)C1=C(O)/C(=C/c2ccc(OCC(=O)Nc3ccc(C)cc3)cc2)N=C1C | -2.9% (inactive)
6 | COc1cc2nc(CN(C)Cc3ccc(F)cc3)[nH]c(=O)c2cc1OC | -1.08% (inactive)
7 | C#CCOCCOCCOCCNc1nc(N2CCN(C(=O)C([C@@H](C)CC)n3cc(C(N)COC(=O)C(F)(F)F)nn3)CC2)nc(N2CCN(C(=O)[C@H](Cc3ccc(O)cc3)n3cc(C(N)[C@H](C)CC)nn3)CC2)n1 (some centres undefined) | 14.5% (inactive)
8 | CCOc1ccc(N2C(=O)Nc3ccccc3C2(O)C(=O)NCc2ccco2)cc1 (centres undefined) | 2.5% (inactive)
9 | CCN(c1ccc2c(c1)OCO2)S(=O)(=O)c1cc(Br)cc2c1N(C(=O)C1CC1)CC2 | 34% (active)
10 | CCn1c(SCc2ccccc2)nc2cc(OC)c(OC)cc2c1=O | 3.12% (inactive)
11 | COCCNc1nnc(SCC(=O)NNC(=O)c2ccco2)s1 | 4.35% (inactive)
12 | Cc1ccc(NC(=O)CSc2nc(=O)n(CCN(C)C)c3c2CCCC3)c(C)c1 | 0.09% (inactive)
13 | Cc1cc(N2C(=O)C(O)=C(C(=O)c3ccc(C)o3)C2c2ccc(OCc3ccccc3)cc2)no1 (centres undefined) | 11.2% (inactive)
14 | O=C(CCn1c(SCC(=O)c2ccccc2)nc2ccccc2c1=O)NCc1ccc(F)cc1 | 49.4% (active)
15 | CC1(C)C=C2[C@H]3CC[C@@H]4[C@@]5(C)CCC(=O)C(C)(C)[C@@H]5CC[C@@]4(C)[C@]3(C)CC[C@@]2(C(=O)O)CC1 | 5.29% (inactive)
16 | NC(=O)c1ccc(Nc2ccc3c(c2)CCC3)c([N+](=O)[O-])c1 | 2.16% (inactive)
17 | CSc1ccc(CN(C)CC(=O)NCc2ccc(F)cc2)cc1 | 5.75% (inactive)
18 | O=C(CN1CCSCC1)N/N=C/c1ccc(F)cc1F | 2.55% (inactive)
19 | CSc1c(SCc2ccccc2)cnn(Cc2ccccc2)c1=O | 145% (active)
20 | O=C(O)CC(c1ccccc1F)N1Cc2ccccc2C1=O (centres undefined) | -0.17% (inactive)

Row | Compound | inhibition
21 | O=[N+]([O-])c1c(NCCO)cc(Sc2nc3ccccc3s2)c2nonc12 | 38.8% (active)
22 | Cc1c(NC(=S)NC(=O)CCc2ccccc2)c(=O)n(-c2ccccc2)n1C | 1.79% (inactive)
23 | O=C(C1=C(O)C(=O)N(c2ncccn2)C1c1cccs1)c1ccco1 (centres undefined) | 94.5% (active)
24 | O=C(Nc1ccccc1C(=O)NCCCn1ccnc1)c1ccc(Cl)cc1Cl | 9.41% (inactive)
25 | COc1ccc(-n2cnc3cc(NCc4ccco4)ccc32)cc1 | 6.77% (inactive)
26 | c1ccc(CSc2nnc(-c3ccco3)c(-c3ccco3)n2)cc1 | 33.4% (active)
27 | O=c1[nH]c2ccccc2n2c(-c3ccccc3)nnc12 | 43% (active)
28 | CN(CCO)S(=O)(=O)c1ccc2c(c1)C(=O)c1cc(S(=O)(=O)N(C)CCO)ccc1-2 | 1.55% (inactive)
29 | O=C(/C(=C/c1cccc(Cl)c1)c1nc2ccccc2[nH]1)c1ccccc1 | -0.83% (inactive)
30 | NC(=O)CC(NC(=O)Cc1cccc2ccccc12)c1ccc(NCc2cc(F)ccc2F)c([N+](=O)[O-])c1 (centres undefined) | -3.93% (inactive)
31 | O=C(N/N=C\c1cc(Br)c(Br)o1)C1COc2ccccc2O1 (centres undefined) | 8.03% (inactive)
32 | Cc1nnsc1S(=O)(=O)Cc1ccccc1Cl | 1.84% (inactive)
33 | O=C1CCC(=O)N1c1ccc(NCCc2ccccc2F)c([N+](=O)[O-])c1 | 4.81% (inactive)
34 | CCOc1ccc2nc(N3CCCN(C(=O)Nc4ccccc4C)CC3)c(C#N)cc2c1 | 46.6% (active)
35 | CC1(C)Cc2c(C#N)c(SCc3nc4ccccc4[nH]3)nc(N3CCOCC3)c2CO1 | 6.67% (inactive)
36 | O=C(C1CC(=O)N(C2CCCCC2)C1)N1CCN(c2ccccc2)CC1 (centres undefined) | 3.83% (inactive)
37 | Cc1cc(C)c(/C=C2\C(=O)Nc3ccccc32)[nH]1 | 163% (active)
38 | Cc1c(C(=O)NC2CCCCC2)oc2ccccc12 | -0.72% (inactive)
39 | Cn1sc(=O)c2cc(S(=O)(=O)NC3CC3)ccc21 | 2.2% (inactive)
40 | Cc1ccccc1CSCCNC(=O)c1ccc(Cl)c(S(=O)(=O)N2CCOCC2)c1 | 3% (inactive)

Row | Compound | inhibition
41 | O=C1N[C@@H](Cc2ccccc2)C(=O)N2[C@H]1C[C@]1(Br)c3ccccc3N(S(=O)(=O)c3ccccc3)[C@H]21 | 10.4% (inactive)
42 | CCOCCCNC(=O)C(NC(=O)CNC(=O)c1ccccc1)c1ccc(OC)cc1 (centres undefined) | 3.02% (inactive)
43 | COc1ccccc1NC(=S)N1CCC(NC(=O)C23CC4CC(CC(C4)C2)C3)CC1 | 2.22% (inactive)
44 | COc1ccc(CNC(=O)c2c[nH]c3c(OC)cc(OC)cc3c2=O)cc1 | 1.75% (inactive)
45 | COC(=O)c1ccc(C)c(NC(=O)C2CC(=O)N(C3CCCC(C)C3C)C2)c1 (centres undefined) | 4.61% (inactive)
46 | O=c1c2cc(-c3ccccc3)sc2nc2n1N=C(c1cccs1)CS2 | 7.98% (inactive)
47 | CN(C)S(=O)(=O)c1ccc(Cl)c(NC(=O)COC(=O)CC(NC(N)=O)c2ccc(Cl)cc2)c1 (centres undefined) | -5.65% (inactive)
48 | O=C(N1CCCCC1)N1CCN(C(=O)N2CCCCC2)CC1 | 6.91% (inactive)
49 | CN1c2ccc(C=O)c3c(C=O)ccc(c23)N(C)C1(C)C | 144% (active)
50 | CC(C)c1ccc(C2C(C(=O)c3ccco3)=C(O)C(=O)N2CC2CCCO2)cc1 (centres undefined) | 1.85% (inactive)
51 | CCOC(=O)c1cc(C#N)c(N2CCCCC2)nc1-c1ccccc1 | -1.67% (inactive)
52 | CCCCCCCCCOC1OC(CO)C(O)C(O)C1NC(C)=O (centres undefined) | 0.06% (inactive)
53 | O=C(NCC1(N2CCCCC2)CCCCC1)c1ccc(NS(=O)(=O)c2ccc(F)cc2)cc1 | 5.4% (inactive)
54 | CC1CCCN(C(=O)c2cc(-c3ccco3)nc3ccccc23)C1 (centres undefined) | 2.8% (inactive)
55 | O=c1ccc2c(-c3ccccc3S(=O)(=O)O)c3ccc(O)c(O)c3oc-2c1O | 92.5% (active)
56 | COc1cc(C(=O)NCc2cc3cc(Cl)ccc3n2C)cc(OC)c1OC | 1.45% (inactive)
57 | COc1ccccc1/C=C/C=N/n1c(-c2ccc(Cl)cc2Cl)n[nH]c1=S | -7.95% (inactive)
58 | CC1=C(C(=O)N(C)C)C(c2ccccc2OC(F)F)NC(=O)N1 (centres undefined) | 3.23% (inactive)
59 | COc1ccc(N2CC(C(=O)NCCN3C(=O)S/C(=C\c4cccnc4)C3=O)CC2=O)c(OC)c1 (centres undefined) | 149% (active)
